WRN inhibitor: blocks human WRN helicase | WRN helicase unwinding, fluorescent forked duplex, kinetic | Q14191 | AID 651768 | 0.46% of 360,000 active | Potency, µM (series often up to 114 µM), hits mostly inhibitors; note: nearly all actives have a fitted effect of over 55% in size
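Enzyme (20 nM final) and test compound sit together 15 min at room temperature before substrate addition. Substrate is a single-forked duplex oligonucleotide (100 nM) labelled with fluorophore and quencher, with 2 mM ATP; helicase unwinding raises red fluorescence, read kinetically.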
FEN1 inh-1: inhibitors of human flap endonuclease 1; Recombinant FEN1 flap cleavage, fluorescence, 15 min; Potency, µM (series often up to 114 µM), usual class: inhibitors; 0.35% of 390,000 active; AID 588795; note: nearly all actives have a fitted effect of over 65% in size
Target sequence (P39748 whole entry, looked up): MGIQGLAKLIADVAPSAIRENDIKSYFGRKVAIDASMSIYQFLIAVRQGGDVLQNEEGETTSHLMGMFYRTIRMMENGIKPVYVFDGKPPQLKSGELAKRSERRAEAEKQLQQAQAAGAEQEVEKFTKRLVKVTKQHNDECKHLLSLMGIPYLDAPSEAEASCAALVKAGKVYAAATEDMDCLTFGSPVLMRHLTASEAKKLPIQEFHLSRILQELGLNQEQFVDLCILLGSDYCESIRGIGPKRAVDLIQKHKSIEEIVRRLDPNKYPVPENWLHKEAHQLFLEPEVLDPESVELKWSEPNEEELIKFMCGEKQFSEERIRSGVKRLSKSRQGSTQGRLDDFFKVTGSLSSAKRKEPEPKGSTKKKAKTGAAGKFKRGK
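Read-out was taken twice, immediately and after 15 min, following addition of 50 nM substrate to 10 nM FEN1 that had sat with test compound for 15 min at room temperature. Curves came from a four-parameter Hill model.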
PI5P4Ka inh: PI5P4K alpha (human) kinase inhibition; max response, %; 1.2% of 330,000 active; PI5P4Kalpha enzyme, ADP-Glo luminescence, 60 min; active compounds read low; AID 652105; P48426; active = max response of -50% or lower; inconclusive = between -30% and -50%; inactive = -30% or higher; note: value at the top dose of about 77 µM
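Luminescence from ADP-Glo served as readout of PI5P4Kalpha activity in a qHTS format. Reaction: enzyme, substrate, compound, ATP at 5 microM final, 60 min at RT.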
PGK inhibitor: blocks T. brucei phosphoglycerate kinase; Potency, µM (series often up to 57.5 µM), most hits filed as inhibitors; P07378; PGK/GAPDH coupled, Kinase-Glo luminescence, 60 min; 0.043% of 380,000 active; note: nearly all actives have a fitted effect of over 60% in size
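Recombinant glycosomal PGK reaction used 1,3-bisphosphoglycerate generated in-well by GAPDH (100nM final) in 100mM TEA pH 7.6, 5mM MgCl2, 0.01% Tween-20. After 60 minutes at room temperature, ATP was read by Kinase-Glo Plus luminescence end-point.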
Pin1 inh: human Pin1 inhibition; Q13526; Pin1 FP peptide displacement, HiFluor488, 10 min; Potency, µM (doses to about 115 µM), actives largely listed as inhibitors; 0.009% of 390,000 active; AID 504891; active = well fitted inhibition curve with a large enough effect in the polarisation, with a control signal flat, not every such curve was filed as active; inconclusive = small, poorly fitted or top-dose-only effect, or effect the other way, or a change in a side signal; inactive = no such curve, though single readings can be large or run the other way; the % refers to the polarisation
Target sequence (Q13526 whole entry, looked up): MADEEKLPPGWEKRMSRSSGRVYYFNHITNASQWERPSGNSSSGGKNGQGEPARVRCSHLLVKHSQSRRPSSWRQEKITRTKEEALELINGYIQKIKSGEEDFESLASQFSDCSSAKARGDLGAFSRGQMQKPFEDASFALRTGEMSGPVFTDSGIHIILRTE
Glioma ERSR ind: induces the endoplasmic reticulum stress response in human glioma cells. AID 602332. U87-MG GRP78 promoter luciferase reporter, 16 h. Potency, µM, usual class: activators. 0.02% of 420,000 active; note: series mostly up to about 76 µM; nearly all actives have a fitted effect of over 35% in size
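ERSR induction read as luciferase luminescence (Bright-Glo, 10 min at room temperature) in stably transfected human U87-MG glioma cells exposed to compounds for 16 h, using GRP78 as sensor.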
FEN1 inh-2: FEN1 inhibition, cherry-pick retest. shares compounds with FEN1 inh-1. 79% of 880 active. Potency, µM, hits mostly inhibitors. FEN1 flap cleavage, TAMRA/BHQ2 fluorogenic DNA substrate; note: nearly all actives have a fitted effect of over 60% in size
Hits are given with their value; [ ] = remark or other dose. Only some compounds are listed: those with a hit (about 1.3% of all), similar ones and a draw of the others. Unless noted, calls come from the whole dose curve; as a rule, active = well fitted curve in the direction sought with a large enough effect; inconclusive = small, poorly fitted or top-dose-only effect, or another doubt; inactive = no such curve, though single readings can be large; an effect the other way counts as inactive or inconclusive.

O=C(Nc1ccc(N2CCN(C(=O)c3ccccc3)CC2)cc1)c1ccc([N+](=O)[O-])o1 was read as WRN inhibitor inactive[11.6 µM], FEN1 inh-1 inactive, PI5P4Ka inh inactive, PGK inhibitor inactive, Pin1 inh inconclusive, Glioma ERSR ind inactive and FEN1 inh-2 26.9.
COC(=O)c1c(OCc2ccccc2)cc(=O)n2c1CCN(Cc1cccc(C)n1)CC2 was read as Glioma ERSR ind inactive.
`C(=C1NCCN1)c1cccc2ccccc12` gave Glioma ERSR ind inactive.
Screening COc1cc(C(=S)N2CCN(c3ccccc3Cl)CC2)cc(O)c1O returned WRN inhibitor inconclusive, FEN1 inh-1 inconclusive, PI5P4Ka inh -58, PGK inhibitor inactive, Pin1 inh inconclusive, Glioma ERSR ind inactive and FEN1 inh-2 15.
CC1=C(C(=O)OCc2ccccc2)C(c2ccc(Cl)cc2Cl)NC(=O)N1CCCCCC(=O)O (stereo not given) was read as WRN inhibitor inactive, FEN1 inh-1 inactive, PI5P4Ka inh inconclusive, PGK inhibitor inactive, Pin1 inh inactive and Glioma ERSR ind inactive.
Screening Nc1nc(NCc2ccccc2)nc(NCCO)c1[N+](=O)[O-] returned WRN inhibitor inactive, FEN1 inh-1 inactive, PI5P4Ka inh inactive, PGK inhibitor inactive, Pin1 inh inactive and Glioma ERSR ind inactive.
O=C(O)c1ccc2cccnc2c1O was read as WRN inhibitor inactive, FEN1 inh-1 22µM, PI5P4Ka inh inactive, PGK inhibitor inactive, Pin1 inh inactive, Glioma ERSR ind inactive and FEN1 inh-2 7.6.
O=C(Nc1ccc2c(c1)OCO2)c1nn(-c2ccccc2)c(=O)c2ccccc12 was read as WRN inhibitor inactive, FEN1 inh-1 inactive, PI5P4Ka inh inactive, PGK inhibitor inactive, Pin1 inh inactive and Glioma ERSR ind inactive.
For Nn1cnnc1N/N=C\c1ccc(-c2ccccc2[N+](=O)[O-])o1 the results were WRN inhibitor inactive, FEN1 inh-1 inactive, PI5P4Ka inh inactive, PGK inhibitor inactive, Pin1 inh inactive, Glioma ERSR ind inactive and FEN1 inh-2 inconclusive.
CCOC(=O)c1c(O)c(O)c(C(=O)OCC)n1-c1ccccc1 was read as WRN inhibitor inactive, FEN1 inh-1 18µM, PI5P4Ka inh inactive, PGK inhibitor inactive, Pin1 inh inactive, Glioma ERSR ind inactive and FEN1 inh-2 9.5.
`CNC(=O)[C@@H]1C[C@@H](NCc2cccc(Oc3ccccc3)c2)CN1C(C)C` gave Glioma ERSR ind inactive.
`O=C(NCc1ccc(F)cc1)n1c(-c2ccccc2)c(P(=S)(c2ccccc2)c2ccccc2)c2ccccc21` gave Pin1 inh inactive.
For c1ccc2c(c1)Cc1cc3ccccc3nc1-2 the results were WRN inhibitor inactive[11.6 µM], FEN1 inh-1 inconclusive, PI5P4Ka inh inactive, PGK inhibitor inactive, Pin1 inh inactive, Glioma ERSR ind inactive and FEN1 inh-2 30.
Screening O=C(Cc1cnn(-c2ccccc2)c1)c1ccc(O)c(O)c1O returned WRN inhibitor 11µM, FEN1 inh-1 25µM, PI5P4Ka inh inactive, PGK inhibitor inactive, Pin1 inh inconclusive, Glioma ERSR ind inactive and FEN1 inh-2 34.
Oc1ccc(NCc2ccccc2OCc2ccccc2F)cc1 was read as WRN inhibitor inconclusive, FEN1 inh-1 inconclusive, PI5P4Ka inh inactive, PGK inhibitor inactive, Pin1 inh inactive, Glioma ERSR ind inconclusive and FEN1 inh-2 inconclusive.
For O=S(=O)(Nc1nccs1)c1ccc(Nc2nnc(-c3ccccc3)c3ccccc23)cc1 the results were WRN inhibitor inconclusive, FEN1 inh-1 89µM, PI5P4Ka inh inconclusive, PGK inhibitor inactive, Pin1 inh inactive, Glioma ERSR ind inactive and FEN1 inh-2 inconclusive.
Screening CN(CC(=O)Nc1ccccc1Cl)C(=O)c1cccc(-n2cccc2)c1 returned WRN inhibitor inactive, FEN1 inh-1 inactive, PI5P4Ka inh inactive, PGK inhibitor inactive, Pin1 inh inactive and Glioma ERSR ind inactive.
`Cc1c2cnccc2c(C)c2c1oc1ccccc12` gave WRN inhibitor inactive[11.6 µM], FEN1 inh-1 35µM, PI5P4Ka inh inactive, PGK inhibitor inactive, Pin1 inh inactive, Glioma ERSR ind inactive and FEN1 inh-2 38.
`COC(=O)c1ccc(NC(=O)c2ccc(NC(=O)c3ccco3)cc2)cc1` gave WRN inhibitor inactive, FEN1 inh-1 inconclusive, PI5P4Ka inh inactive, PGK inhibitor inactive, Pin1 inh inactive, Glioma ERSR ind inactive and FEN1 inh-2 inconclusive.
For Cc1ccc2nc3[nH]c(=O)[nH]c(=O)c3c(N)c2c1 the results were WRN inhibitor inactive, FEN1 inh-1 inconclusive, PI5P4Ka inh inactive, PGK inhibitor inactive, Pin1 inh inactive, Glioma ERSR ind inactive and FEN1 inh-2 60.
Screening Cc1ccccc1Nc1nc(N)nc(COC(=O)c2ccc([N+](=O)[O-])o2)n1 returned WRN inhibitor inactive[11.6 µM], FEN1 inh-1 inconclusive, PI5P4Ka inh inactive, PGK inhibitor inactive, Pin1 inh inactive, Glioma ERSR ind inactive and FEN1 inh-2 21.
`CCc1cc(C(=O)Cc2cnn(-c3ccccc3)c2)c(O)cc1O` gave WRN inhibitor inactive, FEN1 inh-1 inconclusive, PI5P4Ka inh inactive, PGK inhibitor inactive, Pin1 inh inactive and Glioma ERSR ind inactive.
`O=C(COC(=O)c1ccc([N+](=O)[O-])o1)NCc1ccc(F)cc1` gave WRN inhibitor inactive, FEN1 inh-1 inconclusive, PI5P4Ka inh inactive, PGK inhibitor inactive, Pin1 inh inactive, Glioma ERSR ind inactive and FEN1 inh-2 13.
For CCOC(=O)N1CCN(Cc2ccc3c(c2)CN(C(=O)c2ccc4ncccc4c2)CCO3)CC1 the results were Glioma ERSR ind inactive.
`O=C(c1ccccc1O)N(Cc1ccco1)Cc1ccco1` gave Pin1 inh inactive.
`OC1(c2cccnc2)CCN(Cc2ccc3c(c2)CN(Cc2cc4ccccc4s2)CCO3)CC1` gave Glioma ERSR ind inactive.
`CCOC(=O)C1CCNC(=O)C1=O` (stereo not given) gave WRN inhibitor inactive, FEN1 inh-1 20µM, PI5P4Ka inh inactive, PGK inhibitor inactive, Pin1 inh inactive, Glioma ERSR ind inactive and FEN1 inh-2 21.
`Cc1nc2c(oc3ccccc32)c(=O)o1` gave WRN inhibitor inactive, FEN1 inh-1 inactive, PGK inhibitor inactive, Pin1 inh inactive and Glioma ERSR ind inactive.
For Cc1ccc(S(=O)(=O)N(CC(O)Cn2c3ccccc3c3ccccc32)c2cccc(C(N)=O)c2)cc1 (stereo not given) the results were FEN1 inh-1 inactive, PGK inhibitor inactive, Pin1 inh inactive and Glioma ERSR ind inactive.
CCc1nnc(N/N=C/c2c(Cl)cccc2Cl)n1N was read as WRN inhibitor inactive[11.6 µM], FEN1 inh-1 inactive, PGK inhibitor inactive, Pin1 inh inactive, Glioma ERSR ind inactive and FEN1 inh-2 inconclusive.
`CC(C)N1CCc2c(sc(NC(=O)C3CC3)c2-c2nc3ccccc3s2)C1` gave Pin1 inh inconclusive and FEN1 inh-2 15.

Source: PubChem (National Center for Advancing Translational Sciences (NCATS))
